Experiment [1] relates to Plasmodium falciparum Sir2 (PF13_0152, Sir2A). Briefly: Plasmodium falciparum Sir2A binding compounds – biochemical, small-molecule microarray, 635 nm fluorescence, primary screen (AID 1098).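 Further: score merges spot fluorescence intensity with its signal-to-noise ratio.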 The settings on record: fluorescence 635 nm, higher = more signal.
The nature of experiment [2]: probe aDKK1 binding to arrayed compounds – biochemical, biotinylated probe, 635/667 nm fluorescence, primary screen (AID 1099).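 Further: score merges 667nm spot fluorescence with signal to noise across triplicate slides.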 The settings on record: small-molecule microarray, higher = more signal.
A short description of experiment [3]: probe aCHRDL2 binding to arrayed compounds – biochemical, biotinylated probe, 635/667 nm fluorescence, primary screen (AID 1100). The settings on record: small-molecule microarray, higher = more signal.
A short description of experiment [4]: change in splice reporter luminescence, either direction, cell-based, HEK293, spliceosome inhibition project, primary screen (AID 1101).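 Further: HEK293 cells carrying a splicing-competent luciferase reporter gene; test concentration not given here.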 The settings on record: HEK293 splicing luciferase reporter, 24 h, higher = more signal, called active from +8 up or from −8 down. For orientation: In a reporter assay the amount or activity of a reporter protein is the signal.

Experiment [5] concerns the target Fibroblast growth factor 10 (Homo sapiens) (UniProt O15520). Briefly: compounds binding fibroblast growth factor 10 – biochemical, small-molecule microarray, 635 nm fluorescence, primary screen (AID 1102). The settings on record: FGF10 binding, fluorescence 635 nm, higher = more signal.
The subject of experiment [6] is glycogen synthase kinase-3 (GSK3A per assay name; protocol says GSK3B). The experiment is described as follows: compounds binding glycogen synthase kinase-3 – biochemical, small-molecule microarray, 635 nm fluorescence, GSK3A, primary screen (AID 1103). Further: the record names both GSK3A and GSK3B. The settings on record: fluorescence 635 nm, higher = more signal.
In experiment [7] the target is Epidermal growth factor receptor (Homo sapiens) (UniProt P00533). Briefly: compounds binding epidermal growth factor receptor – biochemical, small-molecule microarray, 635 nm fluorescence, primary screen (AID 1104).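 Further: score merges 667 nm emission intensity with spot signal to noise over triplicate slides.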 The settings on record: EGFR binding, higher = more signal.
For experiment [8], the target named is Follistatin-related protein 3 (Homo sapiens) (UniProt O95633). Briefly: compounds binding follistatin-related protein 3 – biochemical, small-molecule microarray, 635 nm fluorescence, primary screen (AID 1105).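 Further: score merges emission near 667 nm and signal to noise per printed spot across three slides.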 The settings on record: FSTL3 binding, higher = more signal.
For experiment [9], the target named is Dickkopf-related protein 1 (Homo sapiens) (UniProt O94907). Briefly: small molecules binding DKK1 protein – biochemical, small-molecule microarray, 635 nm fluorescence scan, primary screen (AID 1106).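 Further: score merges emission near 667 nm with signal to noise over three replicate slides.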 The settings on record: higher = more signal.
Experiment [10] deals with Inhibin beta A chain (activin A). The experiment is described as follows: small molecules binding activin A – biochemical, small-molecule microarray, 635 nm fluorescence scan, primary screen (AID 1107).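 Further: mouse activin A protein probed at 4.33 µg/mL on printed slides; score merges bound-protein fluorescence near 667 nm with spot signal-to-noise.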 The settings on record: INHBA, higher = more signal.
Experiment [11] concerns Human papillomavirus type 1a protein E7 (residues 44-93). Briefly: small molecules binding HPV E7 44-93 – biochemical, small-molecule microarray, residues 44-93, 635 nm fluorescence, primary screen (AID 1108).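 Further: E7 fragment applied at 1 µg/mL in TBST for 1 h at 4 C; score combines spot fluorescence with its signal to noise ratio.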 The settings on record: fluorescence 635 nm, higher = more signal.
The nature of experiment [12]: hepatitis C replication reporter changes, two-sided – Huh7 cells, luciferase reporter, HCV replication inhibitor project, primary screen (AID 1109).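 Further: huh7 hepatoma cells harbouring a luciferase neomycin HCV replicon reporter; luciferase luminescence as measure of HCV replicon replication; test concentration not given here.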 The settings on record: Huh7 HCV replicon luciferase reporter, 48 h; higher = more signal.
Experiment [13] deals with Left-right determination factor 2 (Homo sapiens) (UniProt O00292). Briefly: small molecules binding LEFTY2 protein – biochemical, small-molecule microarray, 635 nm fluorescence scan, primary screen (AID 1110). The settings on record: higher = more signal.
Experiment [14] deals with Calmodulin-1 (Homo sapiens) (UniProt P0DP23). The experiment is described as follows: small molecules binding calmodulin-1 with EGTA – biochemical, small-molecule microarray, Cy5-labelled CALM1, profiling panel (AID 1111).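 Further: labelled calmodulin applied in Tris saline Tween buffer holding calcium plus EGTA and DTT.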 The settings on record: Cy5-CALM1 binding fluorescence, higher = more signal.
The target is the same in experiment [15]. Briefly: small molecules binding Ca-loaded calmodulin-1 – biochemical, small-molecule microarray, Cy5-labelled CALM1, plus calcium, artefact control for SMM control-protein annotation, profiling panel (AID 1112).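 Further: score merges spot fluorescence with signal to noise from triplicate slides.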 The settings on record: Cy5-CALM1 binding fluorescence, higher = more signal.
Experiment [16] can be described thus: probe aWnt5a binding to arrayed compounds – biochemical, biotinylated probe, 635/667 nm fluorescence, primary screen (AID 1113).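 Further: score merges 667 nm fluorescence intensity with signal-to-noise per printed feature.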 The settings on record: small-molecule microarray, higher = more signal.
The nature of experiment [17]: probe aShh binding to arrayed compounds – biochemical, biotinylated probe, 635/667 nm fluorescence, primary screen (AID 1114).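 Further: probe is biotin-labelled aShh protein from a stem cell growth factor screen; measures binding of labelled protein to compounds printed on the slide; score merges feature fluorescence at 667 nm with signal-to-noise.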 The settings on record: small-molecule microarray, higher = more signal.
Experiment [18] in a line: probe aNog binding to arrayed compounds – biochemical, biotinylated probe, 635/667 nm fluorescence, primary screen (AID 1115).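 Further: probe is biotinylated aNog protein used at 0.15 µg/mL for 1 h at 4 C; z-score combines 667 nm fluorescence of each spot with its signal to noise.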 The settings on record: small-molecule microarray, higher = more signal.
For experiment [19], the target named is Torsin-1A-interacting protein 1 (Homo sapiens) (UniProt Q5JTV8). Briefly: compound microarray binding of lysate hLAP1 – cell lysate, small-molecule microarray, COS7 lysate, 635/667 nm fluorescence, primary screen (AID 1116). The settings on record: 635 nm fluorescence, higher = more signal.
Experiment [20] addresses Alpha-bungarotoxin (Bungarus multicinctus) (UniProt P60615). The experiment is described as follows: compounds binding labelled alpha-BTX control protein – biochemical, small-molecule microarray, Alexa647 label, 635/667 nm fluorescence, artefact control for SMM control protein annotation, profiling panel (AID 1117). The settings on record: alpha-BTX-A647 binding fluorescence, higher = more signal.

The source of these data is PubChem BioAssay.

Calls of active or inactive are those of the source.

Alpha-bungarotoxin (Bungarus multicinctus), sequence (P60615 whole entry, looked up): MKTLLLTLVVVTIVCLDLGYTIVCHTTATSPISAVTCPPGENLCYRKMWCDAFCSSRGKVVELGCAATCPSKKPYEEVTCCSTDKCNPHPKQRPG
Left-right determination factor 2 (Homo sapiens), sequence (O00292 whole entry, looked up): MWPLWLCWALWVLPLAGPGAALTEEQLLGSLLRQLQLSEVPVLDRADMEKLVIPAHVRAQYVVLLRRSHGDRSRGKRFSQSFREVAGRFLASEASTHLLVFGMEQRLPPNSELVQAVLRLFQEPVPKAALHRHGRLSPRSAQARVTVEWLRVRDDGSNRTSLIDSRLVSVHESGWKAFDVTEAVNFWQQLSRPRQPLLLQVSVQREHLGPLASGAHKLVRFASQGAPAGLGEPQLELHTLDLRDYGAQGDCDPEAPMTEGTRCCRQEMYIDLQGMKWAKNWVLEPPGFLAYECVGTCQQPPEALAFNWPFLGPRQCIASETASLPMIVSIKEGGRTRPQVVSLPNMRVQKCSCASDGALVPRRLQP
Follistatin-related protein 3 (Homo sapiens), sequence (O95633 whole entry, looked up): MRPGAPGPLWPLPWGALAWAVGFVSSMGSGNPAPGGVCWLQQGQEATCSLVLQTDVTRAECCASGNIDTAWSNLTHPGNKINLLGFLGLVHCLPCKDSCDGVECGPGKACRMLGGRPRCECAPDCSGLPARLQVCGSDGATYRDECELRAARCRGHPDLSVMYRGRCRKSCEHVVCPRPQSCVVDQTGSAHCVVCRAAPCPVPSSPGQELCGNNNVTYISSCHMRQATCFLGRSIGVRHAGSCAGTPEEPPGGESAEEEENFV
Epidermal growth factor receptor (Homo sapiens), sequence (P00533 whole entry, looked up): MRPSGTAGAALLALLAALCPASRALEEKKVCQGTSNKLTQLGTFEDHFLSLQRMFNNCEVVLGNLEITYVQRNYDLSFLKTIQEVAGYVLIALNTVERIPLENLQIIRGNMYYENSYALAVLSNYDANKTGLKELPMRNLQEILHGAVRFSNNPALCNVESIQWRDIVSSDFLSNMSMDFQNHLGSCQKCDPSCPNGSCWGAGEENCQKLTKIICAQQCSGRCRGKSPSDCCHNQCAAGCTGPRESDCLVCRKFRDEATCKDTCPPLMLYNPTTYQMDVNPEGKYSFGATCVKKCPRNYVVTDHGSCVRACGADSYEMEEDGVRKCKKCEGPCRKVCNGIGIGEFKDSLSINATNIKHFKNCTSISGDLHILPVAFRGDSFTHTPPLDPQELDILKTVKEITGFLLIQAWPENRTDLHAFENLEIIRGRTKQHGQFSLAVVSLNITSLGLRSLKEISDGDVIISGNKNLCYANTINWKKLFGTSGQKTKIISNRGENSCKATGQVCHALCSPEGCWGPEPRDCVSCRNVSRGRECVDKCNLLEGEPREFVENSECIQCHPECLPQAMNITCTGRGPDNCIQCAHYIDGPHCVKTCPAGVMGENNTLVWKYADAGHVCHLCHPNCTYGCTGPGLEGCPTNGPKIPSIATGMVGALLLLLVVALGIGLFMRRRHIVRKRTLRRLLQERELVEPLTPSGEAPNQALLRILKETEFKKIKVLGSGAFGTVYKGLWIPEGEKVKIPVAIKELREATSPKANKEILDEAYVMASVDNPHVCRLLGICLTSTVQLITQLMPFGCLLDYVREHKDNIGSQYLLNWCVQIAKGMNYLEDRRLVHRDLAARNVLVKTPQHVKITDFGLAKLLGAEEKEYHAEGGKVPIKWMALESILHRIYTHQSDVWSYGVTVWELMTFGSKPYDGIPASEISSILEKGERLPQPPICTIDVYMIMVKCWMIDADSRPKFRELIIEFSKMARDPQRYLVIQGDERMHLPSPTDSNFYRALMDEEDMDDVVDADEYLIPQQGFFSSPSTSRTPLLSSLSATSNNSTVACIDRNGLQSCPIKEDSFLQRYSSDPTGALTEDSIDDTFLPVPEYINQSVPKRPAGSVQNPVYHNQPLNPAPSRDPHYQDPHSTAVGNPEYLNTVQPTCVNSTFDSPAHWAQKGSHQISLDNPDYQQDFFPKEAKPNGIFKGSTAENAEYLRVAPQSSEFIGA
Torsin-1A-interacting protein 1 (Homo sapiens), sequence (Q5JTV8 whole entry, looked up): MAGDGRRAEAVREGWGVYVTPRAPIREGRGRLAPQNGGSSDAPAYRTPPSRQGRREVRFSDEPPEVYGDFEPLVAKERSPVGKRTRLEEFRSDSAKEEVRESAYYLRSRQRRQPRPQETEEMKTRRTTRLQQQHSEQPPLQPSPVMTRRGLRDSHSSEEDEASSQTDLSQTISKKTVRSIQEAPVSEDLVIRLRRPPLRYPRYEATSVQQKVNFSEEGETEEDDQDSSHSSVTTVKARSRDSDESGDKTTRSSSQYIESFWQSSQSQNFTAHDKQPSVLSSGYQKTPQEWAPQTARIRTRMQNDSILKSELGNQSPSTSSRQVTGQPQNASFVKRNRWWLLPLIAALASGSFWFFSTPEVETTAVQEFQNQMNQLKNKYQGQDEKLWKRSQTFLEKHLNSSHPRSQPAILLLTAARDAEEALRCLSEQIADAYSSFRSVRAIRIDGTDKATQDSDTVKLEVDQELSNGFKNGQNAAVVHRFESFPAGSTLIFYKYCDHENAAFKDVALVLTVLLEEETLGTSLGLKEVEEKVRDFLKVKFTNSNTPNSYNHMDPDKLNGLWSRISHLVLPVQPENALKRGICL
Dickkopf-related protein 1 (Homo sapiens), sequence (O94907 whole entry, looked up): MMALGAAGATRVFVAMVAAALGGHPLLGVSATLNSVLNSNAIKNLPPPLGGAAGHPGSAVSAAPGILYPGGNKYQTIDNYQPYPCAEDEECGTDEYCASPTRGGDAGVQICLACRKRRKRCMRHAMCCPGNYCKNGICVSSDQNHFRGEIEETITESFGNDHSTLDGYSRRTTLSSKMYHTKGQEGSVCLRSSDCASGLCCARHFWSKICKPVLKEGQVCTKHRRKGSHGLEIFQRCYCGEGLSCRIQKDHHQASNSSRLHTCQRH
Fibroblast growth factor 10 (Homo sapiens), sequence (O15520 whole entry, looked up): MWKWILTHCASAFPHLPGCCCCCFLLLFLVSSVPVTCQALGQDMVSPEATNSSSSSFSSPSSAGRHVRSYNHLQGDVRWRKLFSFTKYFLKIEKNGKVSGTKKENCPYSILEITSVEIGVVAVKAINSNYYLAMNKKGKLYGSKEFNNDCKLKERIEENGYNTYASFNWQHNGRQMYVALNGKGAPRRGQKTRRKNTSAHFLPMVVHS

On to `COC(=O)[C@H](C)NC(=O)CCC1CC(OC(=O)NCc2cccc3ccccc23)CC2(CCCC(COC(=O)NCC3CCCCC3)O2)O1` (stereo not given in full), for which the composite z-score in experiment [1] was 0.534; in [2] it was -0.0762; in experiment [3] it was -0.86; in experiment [5] it was 1.47; in [6], 1.36; in experiment [7], 1.15. For the same molecule, the composite z-score in experiment [8] was 1.08; in experiment [9] it was 0.528; in experiment [10] it was -0.564; in experiment [11], 1.32; in [13], 0.776; in experiment [14] it was 0.708. The composite z-score in experiment [15] was -0.798; in experiment [16], -0.174; in experiment [17], -0.0035; in experiment [18] it was -0.501; in experiment [19] it was 0.587; in [20], 0.585. Further, the results for the z-score in experiment [4] and in experiment [12] were -0.397 (inactive) and -0.411, respectively.

Take `CCOC(=O)[C@H](Cc1ccccc1)NC(=O)CCC1CC(OC(=O)NCc2ccc3c(c2)OCO3)CC2(CCCC(COC(=O)NCc3cccc(C(F)(F)F)c3)O2)O1` (stereo not given in full): the composite z-score was 0.239 in experiment [1]; 0.113 in [2]; -0.338 in [3]; 0.984 in [5]; 0.584 in [6]; 0.314 in [7]. Also, the composite z-score in experiment [8] was 1; in experiment [9], 0.495; in [10], 0.321; in experiment [11], 0.547; in [13], 0.48; in experiment [14], 0.214. For the same molecule, the composite z-score in [15] was -0.286; in experiment [16] it was -0.0792; in experiment [17] it was 0.108; in [18], 0.205; in experiment [19], 0.251; in experiment [20] it was 0.0294. Besides, the z-score in experiment [4] is -1.18 (inactive); in experiment [12], -1.21.

For `Cc1cc2c(nc1C)CCCN2CC(O)CN1CCN(C)CC1` (stereo not given), the composite z-score in experiment [1] came to 0.478; in experiment [2], 0.859; in experiment [3], 0.337; in experiment [5] it was 0.721; in [6], 0.132; in experiment [7], 0.752. Also, the composite z-score in experiment [8] is 0.79; in experiment [9] it was 1.02; in experiment [10], -1.07; in experiment [11], 0.329; in experiment [13] it was 0.625; in [14], -0.441. Further, the composite z-score in experiment [15] was -0.482; in experiment [16], 0.212; in experiment [17], 0.116; in experiment [18] it was -0.23; in [19] it was 0.395; in [20], 0.908. For the same molecule, the results for the z-score in experiment [4] and in experiment [12] were 0.154 (inactive) and -0.162, respectively.

Take `[N-]=[N+]=Nc1ccccc1C[C@@]1(C(N)=O)N=C(c2ccc(OCCCO)cc2)O[C@@H]1c1ccccc1`: the composite z-score in [1] is 0.616; in [2] it was 1.53; in [3], 1.3; in experiment [5], -0.0111; in [6] it was -0.0514; in [7], -0.874. Further, the composite z-score is -0.0838 in experiment [8]; -0.82 in experiment [9]; 1.34 in experiment [10]; 0.692 in experiment [11]; -1.09 in [13]; 1.7 in [14]. Further, the composite z-score in experiment [15] was 0.824; in experiment [16], -0.0445; in experiment [17], 0.456; in experiment [18], 0.662; in experiment [19], 1.26; in experiment [20], 0.546. Moreover, the z-score in experiment [4] is -1.23 (inactive); in experiment [12], -2.38.

As for `CC(C)(C)N1CC=CC23O[C@@H]4C=CCCOC(=O)C4[C@H]2C(=O)N(CCCCCO)[C@@H]3C1=O` (stereo not given in full), the composite z-score was 1.87 in experiment [1]; -0.399 in experiment [2]; 0.0199 in [3]; -0.0123 in experiment [5]; 0.126 in experiment [6]; -0.0688 in experiment [7]. In addition, the composite z-score was -0.361 in experiment [8]; -0.236 in [9]; 0.773 in [10]; 0.433 in experiment [11]; -0.316 in experiment [13]; -0.582 in [14]. Moreover, the composite z-score in experiment [15] was -0.839; in experiment [16] it was -0.0327; in [17], 0.0796; in experiment [18], -0.206; in [19] it was 2.15; in experiment [20], -0.949. In addition, the z-score was 0.164 (inactive) in experiment [4] and 0.651 in experiment [12].
